The text below walks through data of PubChem BioAssay (Tox21).

Several values for one entry are separate records, joined by “and”; a condition that tells them apart may be missing. Equal entries are not always repeated. Records with an inconclusive call do not appear. Some compounds were tested as several samples or in several runs, with calls that do not always agree. Activity calls are given as the source filed them. Unless noted, the call rests on the fitted dose curve; in most records, active means well fitted curve in the direction sought with a large enough effect in the repeat runs; inconclusive means weak or mixed curves; inactive means no such curve, though single readings can be large; an effect the other way counts as inactive or inconclusive.

The nature of test [1]: qHTS assay to identify small molecule that activate the aryl hydrocarbon receptor (AhR) signaling pathway - cell viability counter screen (AID 743086). Further: nearly all actives have a fitted effect of over 45% in size. Further: potency means the concentration at half of the fitted maximal effect. In short, it runs like this: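 HepG2-AhR-luc (HG2L7.5c1) cells, 4000/well, were preincubated 5 h at 37C, exposed to compound in qHTS format for 24 hr at 37C, then given CellTiter-Fluor for 30 min; viability was read as fluorescence in the reporter wells.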
Background: qHTS replaces the single test concentration by a dilution series.

Test [2] can be described thus: qHTS assay to identify small molecule antagonists of the peroxisome proliferator-activated receptor gamma (PPARg) signaling pathway - cell viability counter screen (AID 743194). Further: nearly all actives have a fitted effect of over 55% in size. Further: potency means the concentration at half of the fitted maximal effect. Particulars: Potency: co-treated with 50 nM rosiglitazone unless noted. In short, it runs like this:
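PPARg-UAS-bla HEK293H cells were plated, rested 5 h at 37 C, then treated with compounds plus rosiglitazone (50 nM final) for 17 h at 37 C; viability was then read by CellTiter-Glo luminescence after 30 min at room temperature.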

A short description of test [3]: qHTS assay for small molecule agonists of the antioxidant response element (ARE) signaling pathway (AID 743202; active means well fitted activation curve with a large enough effect in the signal ratio in the repeat runs, not every such curve was filed as active; the % refers to the signal ratio; further: potency means the concentration at half of the fitted maximal effect). A digest of the protocol:
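Steps: seed ARE-bla HepG2 cells (2,000/well); incubate 5 h at 37 C; add compounds by pin tool; incubate 16 h at 37 C; add FRET substrate; read fluorescence after 2 h at RT.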

The nature of test [4]: qHTS assay for small molecule agonists of the antioxidant response element (ARE) signaling pathway - cell viability counter screen (AID 743203; calls by dose curve; further: nearly all actives have a fitted effect of over 55% in size; further: potency means the concentration at half of the fitted maximal effect). A digest of the protocol: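 Parallel cytotoxicity read-out for the ARE-bla screen: HepG2 reporter cells, 16 hrs with compounds, then CellTiter-Glo luminescence.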
Test [5] in a line: qHTS assay for small molecule activators of the heat shock response signaling pathway - cell viability counter screen (AID 743209). Further: nearly all actives have a fitted effect of over 50% in size. A digest of the protocol: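 To flag cytotoxic compounds, HSE-bla HeLa cells plated at 1500 cells/well were dosed for 5 h at 37 C, followed by the reporter FRET read and then CellTiter-Glo, with luminescence recorded 30 min after reagent addition.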

The nature of test [6]: qHTS assay to identify small molecule agonists of the peroxisome proliferator-activated receptor delta (PPARd) signaling pathway - cell viability counter screen (AID 743211). Further: nearly all actives have a fitted effect of over 55% in size. Further: potency means the concentration at half of the fitted maximal effect. In short, it runs like this: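 Luminescent ATP viability assay (CellTiter-Glo, 30 min RT) in UAS-bla HEK293H cells carrying the PPAR delta reporter construct, 3000 cells/well, after a 17 h compound treatment at 37 C.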

Test [7] is described as follows: qHTS assay to identify small molecule antagonists of the peroxisome proliferator-activated receptor delta (PPARd) signaling pathway - cell viability counter screen (AID 743213). Further: nearly all actives have a fitted effect of over 50% in size. Further: potency means the concentration at half of the fitted maximal effect. In short, it runs like this: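 Same-well viability: cells pre-incubated 5 h, dosed with compound plus 300 nM L165041, kept 17 h at 37 C, FRET substrate 2 h RT, then CellTiter-Glo 30 min RT and luminescence.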

Test [8] is described as follows: qHTS assay to identify small molecule agonists of the farnesoid-X-receptor (FXR) signaling pathway - cell viability counter screen (AID 743218). Further: nearly all actives have a fitted effect of over 45% in size. Further: potency means the concentration at half of the fitted maximal effect. A digest of the protocol: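 Same-well cytotoxicity check on FXR-UAS-bla HEK 293T cells: 5 h attachment, 16 h compound at 37 C, CellTiter-Glo luminescence read at room temperature after 30 min.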
Test [9] is described as follows: qHTS assay to identify small molecule antagonists of the farnesoid-X-receptor (FXR) signaling pathway - cell viability counter screen (AID 743221; active means well fitted cell-killing curve with a large enough effect in the repeat runs, not every such curve was filed as active; further: nearly all actives have a fitted effect of over 50% in size; further: potency means the concentration at half of the fitted maximal effect). A digest of the protocol:
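In GeneBLAzer FXR-UAS-bla HEK 293T cells stimulated with 50 uM chenodeoxycholic acid (final), compounds acted for 16 h at 37 C. Viability was assessed afterwards by CellTiter-Glo luminescence.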

Test [10] is described as follows: qHTS assay to identify small molecule agonists of the vitamin D receptor (VDR) signaling pathway - cell viability counter screen (AID 743224). Further: nearly all actives have a fitted effect of over 50% in size. Further: potency means the concentration at half of the fitted maximal effect. A digest of the protocol:
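Counter screen for cytotoxicity: VDR-bla cells at 2,000 cells/well, 16 h compound exposure, then CellTiter-Glo luminescence after the beta-lactamase measurement.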

A short description of test [11]: qHTS assay to identify small molecule agonists of the NFkB signaling pathway - cell viability counter screen (AID 1159515; calls by dose curve; further: nearly all actives have a fitted effect of over 55% in size; further: potency means the concentration at half of the fitted maximal effect). A digest of the protocol:
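Counter screen run alongside the NFkB-bla agonist assay: ME-180 reporter cells exposed to compounds for 5 hr, then lysed with CellTiter-Glo in the same wells. Luminescence, read after 30 min, reflects viable cells.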

Test [12] addresses Peroxisome proliferator-activated receptor gamma (Homo sapiens) (UniProt P37231). Nature of the test: qHTS assay to identify small molecule agonists of the peroxisome proliferator-activated receptor gamma (PPARg) signaling pathway (AID 743094; active means well fitted activation curve with a large enough effect in the signal ratio in the repeat runs, not every such curve was filed as active; the % refers to the signal ratio). In short, it runs like this: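 Fluorescence-based beta-lactamase readout in HEK293H PPARg UAS-bla cells after 17 h compound exposure (37C) and 1 h B/G FRET substrate incubation at room temperature.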

Test [13] deals with Peroxisome proliferator-activated receptor delta (Homo sapiens) (UniProt Q03181). Nature of the test: qHTS assay to identify small molecule agonists of the peroxisome proliferator-activated receptor delta (PPARd) signaling pathway (AID 743212; calls by dose curve). A digest of the protocol: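 Cells expressing a UAS-driven beta-lactamase reporter (PPARd-bla HEK293H) were given test compounds after a 5 h settle and kept at 37 C. Reporter activity was then measured as FRET fluorescence using LiveBLAzer B/G substrate.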
Chain of Peroxisome proliferator-activated receptor delta (Homo sapiens) (Q03181 whole entry, looked up): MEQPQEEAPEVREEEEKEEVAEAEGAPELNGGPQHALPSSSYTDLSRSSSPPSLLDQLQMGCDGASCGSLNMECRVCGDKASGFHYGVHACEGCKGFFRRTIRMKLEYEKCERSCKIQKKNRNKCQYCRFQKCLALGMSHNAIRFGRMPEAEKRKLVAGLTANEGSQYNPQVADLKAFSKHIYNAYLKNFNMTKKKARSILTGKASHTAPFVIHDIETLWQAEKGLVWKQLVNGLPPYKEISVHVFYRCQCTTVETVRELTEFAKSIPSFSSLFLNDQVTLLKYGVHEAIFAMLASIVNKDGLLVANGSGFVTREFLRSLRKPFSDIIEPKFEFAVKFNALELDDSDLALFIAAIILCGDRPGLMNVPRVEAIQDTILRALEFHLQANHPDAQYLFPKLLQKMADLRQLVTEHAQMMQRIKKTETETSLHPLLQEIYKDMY

Test [14] shares this target. Nature of the test: qHTS assay to identify small molecule antagonists of the peroxisome proliferator-activated receptor delta (PPARd) signaling pathway (AID 743215; active means well fitted inhibition curve with a large enough effect in the signal ratio in the repeat runs, not every such curve was filed as active; the % refers to the signal ratio;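 further: cells stimulated with agonist L165041 at 300 nM final during compound exposure; series mostly up to about 62 µM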). In short, it runs like this:
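Screen format: qHTS, antagonist mode. HEK293H PPARd-bla cells received compound and 300 nM L165041 (final), 17 h, 37 C. Beta-lactamase detected via FRET substrate fluorescence, 2 h, room temperature.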

The target of test [15] is Bile acid receptor (Homo sapiens) (UniProt Q96RI1). The experiment in a line: qHTS assay to identify small molecule antagonists of the farnesoid-X-receptor (FXR) signaling pathway (AID 743217; active means well fitted inhibition curve with a large enough effect in the signal ratio in the repeat runs, not every such curve was filed as active; the % refers to the signal ratio; further: potency means the concentration at half of the fitted maximal effect). In short, it runs like this: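 Quantitative HTS, beta-lactamase reporter format: FXR-UAS-bla HEK 293T cells co-treated 16 h at 37 °C with compounds and 50 uM final chenodeoxycholic acid, then read by B/G FRET fluorescence.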
Chain of Bile acid receptor (Homo sapiens) (Q96RI1 whole entry, looked up): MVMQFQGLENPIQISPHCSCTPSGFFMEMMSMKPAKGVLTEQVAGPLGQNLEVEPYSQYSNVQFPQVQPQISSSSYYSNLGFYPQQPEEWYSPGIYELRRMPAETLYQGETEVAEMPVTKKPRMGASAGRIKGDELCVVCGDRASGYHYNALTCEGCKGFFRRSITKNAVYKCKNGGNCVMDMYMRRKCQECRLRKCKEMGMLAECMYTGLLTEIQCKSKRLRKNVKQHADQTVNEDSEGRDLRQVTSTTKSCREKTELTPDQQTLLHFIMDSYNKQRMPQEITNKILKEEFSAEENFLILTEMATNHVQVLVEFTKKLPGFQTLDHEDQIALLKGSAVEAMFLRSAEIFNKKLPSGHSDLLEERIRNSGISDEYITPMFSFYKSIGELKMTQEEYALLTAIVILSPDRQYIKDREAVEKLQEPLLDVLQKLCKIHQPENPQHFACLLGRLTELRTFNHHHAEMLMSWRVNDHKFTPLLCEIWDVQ

The target is the same in test [16]. Nature of the test: qHTS assay to identify small molecule agonists of the farnesoid-X-receptor (FXR) signaling pathway (AID 743220; active means well fitted activation curve with a large enough effect in the signal ratio in the repeat runs, not every such curve was filed as active; the % refers to the signal ratio). In short, it runs like this: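 FXR-UAS-bla HEK 293T cells carrying a UAS-driven beta-lactamase reporter were plated for 5 h at 37C/5% CO2, then exposed to DMSO-dissolved Tox21 10K compounds for 16 h at 37C. A LiveBLAzer B/G FRET substrate was loaded for 2 h at room temperature before fluorescence reading.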

Test [17] addresses Vitamin D3 receptor (Homo sapiens) (UniProt P11473). The experiment in a line: qHTS assay to identify small molecule antagonists of the vitamin D receptor (VDR) signaling pathway (AID 743223; active means well fitted inhibition curve with a large enough effect in the signal ratio in the repeat runs, not every such curve was filed as active; the % refers to the signal ratio; further: potency means the concentration at half of the fitted maximal effect). A digest of the protocol:
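Agonist 1alpha,25-dihydroxyvitamin D3 (3 nM in well) was added with each compound to VDR-bla cells preincubated 4 h. Cells stood 16 h at 37C, then FRET substrate 2 h at room temperature; fluorescence intensity recorded.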

Test [18] can be described thus: qHTS assay to identify small molecule antagonists of the vitamin D receptor (VDR) signaling pathway - cell viability counter screen (AID 743225). Further: nearly all actives have a fitted effect of over 50% in size. Further: potency means the concentration at half of the fitted maximal effect. A digest of the protocol: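 Luminescent cell viability (CellTiter-Glo) in VDR-bla HEK 293T cells after 16 h compound exposure at 37C in the presence of 3 nM final 1-alpha,25-dihydroxy vitamin D3.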
Test [19] can be described thus: qHTS assay for small molecule activators of the heat shock response signaling pathway (AID 743210; active means well fitted activation curve with a large enough effect in the signal ratio in the repeat runs, with a control signal flat, not every such curve was filed as active; the % refers to the signal ratio;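 further: HeLa cells with beta-lactamase reporter driven by heat shock elements; series mostly up to about 63 µM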). A digest of the protocol:
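Activation of heat shock element-controlled beta-lactamase expression is measured in HeLa cells by LiveBLAzer FRET fluorescence, with compound exposure lasting 5 h at 37 C and substrate loading 2.5 h at room temperature.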

Chain of Peroxisome proliferator-activated receptor gamma (Homo sapiens) (P37231 whole entry, looked up): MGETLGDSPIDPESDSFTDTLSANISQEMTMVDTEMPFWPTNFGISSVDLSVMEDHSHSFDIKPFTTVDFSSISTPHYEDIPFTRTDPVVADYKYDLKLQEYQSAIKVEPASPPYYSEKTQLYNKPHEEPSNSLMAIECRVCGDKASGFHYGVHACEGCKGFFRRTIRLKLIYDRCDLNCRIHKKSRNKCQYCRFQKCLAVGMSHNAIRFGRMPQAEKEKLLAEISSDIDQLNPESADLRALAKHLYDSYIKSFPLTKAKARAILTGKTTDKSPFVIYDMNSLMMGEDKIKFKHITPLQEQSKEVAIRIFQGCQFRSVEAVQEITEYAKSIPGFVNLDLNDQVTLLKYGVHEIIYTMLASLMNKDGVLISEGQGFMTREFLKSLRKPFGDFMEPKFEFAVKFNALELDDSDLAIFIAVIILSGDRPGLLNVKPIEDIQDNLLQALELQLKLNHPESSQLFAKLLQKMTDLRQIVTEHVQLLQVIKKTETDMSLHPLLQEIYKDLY
Chain of Vitamin D3 receptor (Homo sapiens) (P11473 whole entry, looked up): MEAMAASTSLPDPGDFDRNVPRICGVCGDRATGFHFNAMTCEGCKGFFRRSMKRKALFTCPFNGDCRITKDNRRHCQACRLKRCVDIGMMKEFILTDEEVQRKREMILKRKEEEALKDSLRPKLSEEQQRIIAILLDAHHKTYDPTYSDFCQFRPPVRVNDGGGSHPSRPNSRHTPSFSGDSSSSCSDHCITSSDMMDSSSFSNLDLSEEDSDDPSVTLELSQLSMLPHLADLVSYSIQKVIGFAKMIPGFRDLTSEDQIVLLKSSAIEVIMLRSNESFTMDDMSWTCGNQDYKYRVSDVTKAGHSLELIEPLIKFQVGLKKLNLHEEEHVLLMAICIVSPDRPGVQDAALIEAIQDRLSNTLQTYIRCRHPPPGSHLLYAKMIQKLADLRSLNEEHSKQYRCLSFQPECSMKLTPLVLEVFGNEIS

On to `O=C(O)c1ccccc1O`, for which the Potency result in test [1], in test [2], in test [3], in test [4], in [5] and in test [6] was “inactive” in each case. Moreover, the Potency result in test [7], in [8], in test [9], in test [10] and in test [11] was “inactive” in each case.

Turning to `C[N+](C)(C)Cc1ccccc1`, the Potency entry in test [1], in test [2], in test [3], in test [4], in test [6] and in test [7] was “inactive” each time. Besides, the Potency entry in test [15], in [8], in [9], in [17], in test [10] and in test [11] was “inactive” in each case. Also, the result in test [12], in test [13], in [14] and in test [16] was inactive.

For the compound `CC(=O)[O][Hg][c]1ccccc1`, the Potency was 9.44 µM (active) and 4.29 µM (active) and 4.86 µM (active) in [1]; 686 nM (active) and 309 nM (active) and 1.88 µM (active) in test [2]; 762 nM (active) and 433 nM (active) and 1.19 µM (active) in test [4]; 611 nM (active) and 977 nM (active) and 2.98 µM (active) in test [6]; 1.53 µM (active) and 1.1 µM (active) and 1.68 µM (active) in test [7]; 776 nM (active) in test [15]. The Potency in test [8] was 968 nM (active) and 871 nM (active) and 2.11 µM (active); in [9], 1.09 µM (active) and 1.1 µM (active) and 2.98 µM (active); in [17], 863 nM (active) and 2.13 µM (active); in test [10], 686 nM (active) and 871 nM (active) and 422 nM (active); in test [11], 485 nM (active) and 549 nM (active) and 1.34 µM (active).

In the case of `CCCCCCCCCCCCOS(=O)(=O)O`, the Potency entry in test [1], in test [2], in test [3], in [4], in test [9] and in test [10] was “inactive” throughout. For the same compound, the Potency entry in test [11] was “inactive”. For the same compound, the Potency is 38.9 µM (active) and inactive in test [6]; 38.9 µM (active) and inactive in [7]; 49 µM (active) and 24.5 µM (active) and inactive in test [8]; 34.7 µM (active) and inactive in test [18].

As for `CCCCCC[n+]1ccccc1`, the Potency result in test [1], in test [2], in test [4], in test [8], in test [9] and in [18] was “inactive” throughout. Further, the Potency entry in test [11] is “inactive”. Moreover, the Potency is 43.2 µM (active) and inactive and 17.2 µM (active) in test [3]; 55.5 µM (active) and 55.3 µM (active) and inactive in [6]; 55.5 µM (active) and inactive in [7]; 39.3 µM (active) and 49.3 µM (active) and inactive in test [10]. Besides, the outcome in test [19] was inactive.

As to `CCCC[n+]1ccc(C)cc1`, the Potency result in [1], in [4], in [8], in test [9] and in test [11] was “inactive” throughout. Also, the Potency result in test [2] was “inactive and 48.7 µM [setting not given] (active)”; in test [3], 3.91 µM (active) and 4.33 µM (active) and inactive; in [6], “inactive and 48.7 µM (active)”; in test [7] it was “inactive and 43.4 µM (active)”; in [10] it was “inactive and 43.4 µM (active)”; in test [18] it was “inactive and 48.7 µM (active)”. The result in [19] was inactive.

Turning to `N#CS`, the Potency entry in test [1], in [2], in test [3], in [4], in [5] and in test [6] was “inactive” each time. Further, the Potency result in test [7], in test [8], in test [9], in test [17], in test [10] and in [18] was “inactive” in each case. Further, in test [11], the Potency entry was “inactive”. Further, in test [19], the result was inactive.

Take `CCCCCCn1cc[n+](C)c1`: the Potency result in test [1], in test [2], in [4], in test [5], in test [6] and in test [7] was “inactive” each time. Moreover, the Potency result in test [8], in test [9], in test [10] and in [11] was “inactive” each time.
